Results on seven compounds are retold here after PubChem BioAssay (Tox21).

The structures appear in SMILES notation. Where “and” joins values, the source holds several entries; their conditions need not be identical. Identical values can stand only once. Records with an inconclusive call do not appear. The source holds several records for some structures; these can differ, active in one and inactive in another. Calls of active or inactive are those of the source. Unless noted, calls come from the whole dose curve; as a rule, active = well fitted curve in the direction sought with a large enough effect in the repeat runs; inconclusive = weak or mixed curves; inactive = no such curve, though single readings can be large; an effect the other way counts as inactive or inconclusive.

Test [1] can be described thus: Caspase-3/7 induction in HepG2 cells by small molecules, qHTS assay (AID 1346978). Note: nearly all actives have a fitted effect of over 15% in size. Note: potency is the fitted concentration of half-maximal effect. In a few lines: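 Caspase-3/7 induction was measured by Caspase-Glo 3/7 luminescence (30 min, room temperature) after a 17 hr compound exposure of wild-type HepG2 cells seeded at 2,000 per well and pre-incubated 5 hr.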
For orientation: Quantitative high-throughput screening tests each substance at several concentrations.

Test [2] can be described thus: Caspase-3/7 induction in CHO-K1 cells by small molecules, qHTS assay (AID 1346980). Note: nearly all actives have a fitted effect of over 15% in size. Note: potency is the fitted concentration of half-maximal effect. In a few lines:
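Luminescent Caspase-Glo 3/7 read (30min, room temperature) quantified apoptosis induction. Cells were wild-type CHO-K1, treated with compound for 17hr at 37 C and 5% CO2.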

Test [3] can be described thus: Caspase-3/7 induction in HepG2 cells by small molecules, qHTS cell viability counter screen (AID 1346981). Note: nearly all actives have a fitted effect of over 30% in size. Note: potency is the fitted concentration of half-maximal effect. In a few lines:
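Fluorescence read-out of live-cell protease activity (CellTiter-Fluor) after 1 hr with reagent. This was measured in the same wells as the caspase-3/7 luminescence, on HepG2 cells exposed to DMSO-dissolved compounds for 16 hr at 37 C.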

Test [4] concerns the target Nuclear receptor subfamily 1 group I member 2 (Homo sapiens) (UniProt O75469). Nature of the test: Human pregnane X receptor (PXR) small molecule agonists, qHTS assay (AID 1346982). Note: nearly all actives have a fitted effect of over 35% in size. Note: potency is the fitted concentration of half-maximal effect. In a few lines: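 HepG2 PXR-Luc reporter line, 5% charcoal-stripped FBS; 5 hr pre-incubation, compound (DMSO) 24 hr at 37 C/5% CO2; ONE-Glo 30 min RT; luminescence read-out.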
For test [5], the target named is Acetylcholinesterase (Homo sapiens) (UniProt P22303). Nature of the test: Acetylcholinesterase (AChE) small molecule antagonists: colormetric cell-based qHTS assay (AID 1347395; calls by dose curve; note: nearly all actives have a fitted effect of over 30% in size). In a few lines:
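Quantitative HTS in attached SH-SY5Y cells: 30 min compound exposure, then 90 min with acetylthiocholine and DTNB at 37 C; colour from thiocholine reports AChE activity.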

Test [6] has the same target. Nature of the test: Acetylcholinesterase (AChE) small molecule antagonists: enzyme-based qHTS assay (AID 1347397; calls by dose curve; note: nearly all actives have a fitted effect of over 55% in size). The settings on record: Potency: AChE enzyme activity inhibition. In a few lines: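 Colorimetric DTNB readout of acetylthiocholine hydrolysis, 10 min at room temperature, after 30 min room-temperature exposure of 50 mU/mL recombinant human enzyme to compound; DMSO vehicle control.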

Test [7] shares this target. Nature of the test: Acetylcholinesterase (AChE) small molecule antagonists: fluorescence cell-based qHTS assay (AID 1347398; calls by dose curve; note: nearly all actives have a fitted effect of over 50% in size). The conditions noted are these: Potency: AChE activity. In a few lines:
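Cellular AChE activity read as thiocholine from acetylthiocholine hydrolysis, detected by Thiolite Green fluorescence at 490/520 nm after 40 min at room temperature. Compounds were pre-incubated 30 min at 37 C on adherent SH-SY5Y cells.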

Test [8] has the same target. Nature of the test: Acetylcholinesterase (AChE) small molecule antagonists: enzyme-based qHTS assay with human liver microsomes (AID 1347399; calls by dose curve; note: nearly all actives have a fitted effect of over 60% in size). The conditions noted are these: Potency: qHTS inhibition. In a few lines: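 Recombinant human AChE (50 mU/mL in the enzyme mix) and human liver microsomes (0.25 mg/mL final) were preincubated with compound and NADPH (0.25 mg/mL final) for 30 min at 37 C. Acetylthiocholine/DTNB was then added; thiocholine was read colorimetrically after 10 min at room temperature.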

The target in test [9] is Cytochrome P450 2D6 (Homo sapiens) (UniProt P10635). Nature of the test: Cytochrome P450 Family 2 Subfamily D Member 6 (CYP2D6) small molecule antagonists: luciferase reporter qHTS assay (AID 1671196). Note: nearly all actives have a fitted effect of over 50% in size. Note: potency is the fitted concentration of half-maximal effect. In a few lines: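 Luminogenic proluciferin substrate, CYP2D6 enzyme; 10 min RT preincubation with compound, NADPH regeneration system added, 1 h RT. Stop/detection reagent, 20 min RT, luminescence read (RLU). Signal proportional to CYP activity.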
Sequence of Cytochrome P450 2D6 (Homo sapiens) (P10635 whole entry, looked up): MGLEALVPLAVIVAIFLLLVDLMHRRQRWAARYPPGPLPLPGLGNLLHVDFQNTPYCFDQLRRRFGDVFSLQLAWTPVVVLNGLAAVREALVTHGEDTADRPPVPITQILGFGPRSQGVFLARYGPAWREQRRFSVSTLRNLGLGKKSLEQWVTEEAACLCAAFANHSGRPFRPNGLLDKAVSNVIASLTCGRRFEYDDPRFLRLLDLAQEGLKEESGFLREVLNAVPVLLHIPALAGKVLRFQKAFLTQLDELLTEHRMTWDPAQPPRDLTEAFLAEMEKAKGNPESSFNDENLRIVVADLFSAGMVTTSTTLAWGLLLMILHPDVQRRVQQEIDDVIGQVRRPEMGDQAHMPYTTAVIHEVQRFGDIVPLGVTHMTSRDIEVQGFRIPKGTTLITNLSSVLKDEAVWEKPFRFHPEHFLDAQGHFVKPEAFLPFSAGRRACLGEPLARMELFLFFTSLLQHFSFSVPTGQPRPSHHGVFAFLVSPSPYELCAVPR
For orientation: In a reporter assay the amount or activity of a reporter protein is the signal.

Test [10] addresses Cytochrome P450 2C19 (Homo sapiens) (UniProt P33261). Nature of the test: Cytochrome P450 Family 2 Subfamily C Member 19 (CYP2C19) small molecule antagonists: luciferase reporter qHTS assay (AID 1671197). Note: nearly all actives have a fitted effect of over 65% in size. Note: potency is the fitted concentration of half-maximal effect. In a few lines: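 P450-Glo CYP2C19 system: enzyme-substrate mix with compound 10 min at room temperature, then NADPH regeneration solution, 1 h at 37C. Proluciferin-to-luciferin conversion detected by luminescence after 20 min with detection reagent; ketoconazole as positive control.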

Test [11] concerns the target Cytochrome P450 2C9 (Homo sapiens) (UniProt P11712). Nature of the test: Cytochrome P450 Family 2 Subfamily C Member 9 (CYP2C9) small molecule antagonists: luciferase reporter qHTS assay (AID 1671198). Note: nearly all actives have a fitted effect of over 50% in size. Note: potency is the fitted concentration of half-maximal effect. In a few lines:
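Enzyme-substrate mix preincubated with compound 10 min at room temperature; reaction started with NADPH regeneration solution, 1 h 37C. Luminescent luciferin product read after 20 min detection reagent.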

The target of test [12] is Cytochrome P450 1A2 (Homo sapiens) (UniProt P05177). Nature of the test: Cytochrome P450 Family 1 Subfamily A Member 2 (CYP1A2) small molecule antagonists: luciferase reporter qHTS assay (AID 1671199). Note: nearly all actives have a fitted effect of over 50% in size. Note: potency is the fitted concentration of half-maximal effect. In a few lines: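 Luminescence readout (relative luminescence units) after luciferin detection reagent, 20 min RT. Preceded by 1 h room-temperature CYP1A2 reaction with NADPH regeneration solution following 10 min compound preincubation with enzyme and proluciferin substrate. Furafylline positive control.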
Sequence of Cytochrome P450 1A2 (Homo sapiens) (P05177 whole entry, looked up): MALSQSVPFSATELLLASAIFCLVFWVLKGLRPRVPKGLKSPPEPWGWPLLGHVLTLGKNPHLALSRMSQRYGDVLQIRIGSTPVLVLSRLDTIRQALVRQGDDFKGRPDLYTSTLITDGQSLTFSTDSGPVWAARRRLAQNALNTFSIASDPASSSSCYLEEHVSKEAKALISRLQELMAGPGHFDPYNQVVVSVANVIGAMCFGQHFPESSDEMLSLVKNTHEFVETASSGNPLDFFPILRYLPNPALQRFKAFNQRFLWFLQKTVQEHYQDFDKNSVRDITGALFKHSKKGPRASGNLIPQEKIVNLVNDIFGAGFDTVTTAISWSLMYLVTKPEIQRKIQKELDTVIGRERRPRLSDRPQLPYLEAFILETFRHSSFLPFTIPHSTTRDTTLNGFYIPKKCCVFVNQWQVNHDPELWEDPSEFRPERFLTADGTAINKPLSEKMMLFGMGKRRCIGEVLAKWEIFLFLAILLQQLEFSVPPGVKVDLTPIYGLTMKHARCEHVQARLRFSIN

Test [13] addresses Voltage-gated inwardly rectifying potassium channel KCNH2 (Homo sapiens) (UniProt Q12809). Nature of the test: Human Ether-a-go-go-Related Gene (hERG) channel small molecule antagonists: fluorescence cell-based qHTS assay (AID 1671200). Note: nearly all actives have a fitted effect of over 50% in size. Note: potency is the fitted concentration of half-maximal effect. In a few lines:
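First, 1000 cells per well are seeded and cultured overnight at 37 C. Next, FluxOR II dye is loaded for 1 h at room temperature, protected from light. After 10 more minutes, stimulus is added and fluorescence is read.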
On the technique in general: hERG is a cardiac potassium channel; its block is linked to QT prolongation.

In test [14] the target is Cytochrome P450 3A4 (Homo sapiens) (UniProt P08684). Nature of the test: Cytochrome P450 Family 3 Subfamily A Member 4 (CYP3A4) small molecule antagonists: luciferase reporter qHTS assay (AID 1671201). Note: nearly all actives have a fitted effect of over 50% in size. Note: potency is the fitted concentration of half-maximal effect. In a few lines: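 Enzyme and proluciferin substrate are mixed with test chemicals for 10 min, then NADPH regeneration system drives turnover for 1 h at room temperature. A detection reagent halts the reaction; luminescence after 20 min gives relative activity.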
Sequence of Cytochrome P450 3A4 (Homo sapiens) (P08684 whole entry, looked up): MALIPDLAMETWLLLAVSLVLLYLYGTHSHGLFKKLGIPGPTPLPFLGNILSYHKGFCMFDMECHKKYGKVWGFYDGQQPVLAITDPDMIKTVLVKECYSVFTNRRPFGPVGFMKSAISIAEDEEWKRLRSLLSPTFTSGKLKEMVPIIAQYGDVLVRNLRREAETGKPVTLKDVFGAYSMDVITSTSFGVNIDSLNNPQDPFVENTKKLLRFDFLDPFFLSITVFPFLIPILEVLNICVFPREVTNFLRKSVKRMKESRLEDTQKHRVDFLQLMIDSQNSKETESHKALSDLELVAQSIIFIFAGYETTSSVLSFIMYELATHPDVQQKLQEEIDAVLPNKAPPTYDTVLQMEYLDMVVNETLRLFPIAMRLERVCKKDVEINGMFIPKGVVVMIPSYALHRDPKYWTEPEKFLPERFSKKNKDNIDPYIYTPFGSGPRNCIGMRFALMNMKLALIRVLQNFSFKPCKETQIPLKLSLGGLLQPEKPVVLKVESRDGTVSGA

Test [15] is described as follows: Caspase-3/7 induction in CHO-K1 cells by small molecules, qHTS cell viability counter screen (AID 1346979). Note: nearly all actives have a fitted effect of over 35% in size. Note: potency is the fitted concentration of half-maximal effect. In a few lines:
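Seeding: 1,500 CHO-K1 cells/well. Rest: 5hr, 37C. Treatment: compounds in DMSO, 16hr. Read: CellTiter-Fluor, 1hr, fluorescence.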

Sequence of Acetylcholinesterase (Homo sapiens) (P22303 whole entry, looked up): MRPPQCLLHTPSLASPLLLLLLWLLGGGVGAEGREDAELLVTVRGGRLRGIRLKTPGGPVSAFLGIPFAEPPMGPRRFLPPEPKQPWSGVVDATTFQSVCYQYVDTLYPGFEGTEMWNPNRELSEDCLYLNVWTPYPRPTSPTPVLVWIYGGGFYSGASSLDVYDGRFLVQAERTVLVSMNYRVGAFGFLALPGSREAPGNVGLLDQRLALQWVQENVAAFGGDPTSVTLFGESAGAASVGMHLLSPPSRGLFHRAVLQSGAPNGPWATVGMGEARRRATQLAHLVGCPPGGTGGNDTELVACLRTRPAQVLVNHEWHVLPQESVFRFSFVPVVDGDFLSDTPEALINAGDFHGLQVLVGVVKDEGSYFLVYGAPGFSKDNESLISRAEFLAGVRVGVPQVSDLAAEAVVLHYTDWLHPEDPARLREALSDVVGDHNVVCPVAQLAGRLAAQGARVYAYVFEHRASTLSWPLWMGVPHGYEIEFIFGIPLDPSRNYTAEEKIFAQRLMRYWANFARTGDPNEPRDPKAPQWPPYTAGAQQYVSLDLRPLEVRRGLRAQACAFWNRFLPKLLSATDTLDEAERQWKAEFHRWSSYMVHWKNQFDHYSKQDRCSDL
Sequence of Cytochrome P450 2C9 (Homo sapiens) (P11712 whole entry, looked up): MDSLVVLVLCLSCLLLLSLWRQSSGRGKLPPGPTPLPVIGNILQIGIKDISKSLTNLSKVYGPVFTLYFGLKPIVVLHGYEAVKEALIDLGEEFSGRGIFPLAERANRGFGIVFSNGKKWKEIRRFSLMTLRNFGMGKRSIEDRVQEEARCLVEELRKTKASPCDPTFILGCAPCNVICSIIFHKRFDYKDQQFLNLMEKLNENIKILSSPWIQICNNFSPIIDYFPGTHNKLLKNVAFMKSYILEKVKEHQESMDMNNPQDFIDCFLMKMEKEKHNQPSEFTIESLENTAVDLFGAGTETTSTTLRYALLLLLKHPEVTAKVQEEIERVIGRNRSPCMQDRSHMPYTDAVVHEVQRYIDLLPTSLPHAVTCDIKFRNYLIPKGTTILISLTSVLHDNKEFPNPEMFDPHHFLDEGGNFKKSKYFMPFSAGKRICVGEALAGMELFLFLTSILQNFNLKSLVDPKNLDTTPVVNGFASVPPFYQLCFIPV
Sequence of Voltage-gated inwardly rectifying potassium channel KCNH2 (Homo sapiens) (Q12809 whole entry, looked up): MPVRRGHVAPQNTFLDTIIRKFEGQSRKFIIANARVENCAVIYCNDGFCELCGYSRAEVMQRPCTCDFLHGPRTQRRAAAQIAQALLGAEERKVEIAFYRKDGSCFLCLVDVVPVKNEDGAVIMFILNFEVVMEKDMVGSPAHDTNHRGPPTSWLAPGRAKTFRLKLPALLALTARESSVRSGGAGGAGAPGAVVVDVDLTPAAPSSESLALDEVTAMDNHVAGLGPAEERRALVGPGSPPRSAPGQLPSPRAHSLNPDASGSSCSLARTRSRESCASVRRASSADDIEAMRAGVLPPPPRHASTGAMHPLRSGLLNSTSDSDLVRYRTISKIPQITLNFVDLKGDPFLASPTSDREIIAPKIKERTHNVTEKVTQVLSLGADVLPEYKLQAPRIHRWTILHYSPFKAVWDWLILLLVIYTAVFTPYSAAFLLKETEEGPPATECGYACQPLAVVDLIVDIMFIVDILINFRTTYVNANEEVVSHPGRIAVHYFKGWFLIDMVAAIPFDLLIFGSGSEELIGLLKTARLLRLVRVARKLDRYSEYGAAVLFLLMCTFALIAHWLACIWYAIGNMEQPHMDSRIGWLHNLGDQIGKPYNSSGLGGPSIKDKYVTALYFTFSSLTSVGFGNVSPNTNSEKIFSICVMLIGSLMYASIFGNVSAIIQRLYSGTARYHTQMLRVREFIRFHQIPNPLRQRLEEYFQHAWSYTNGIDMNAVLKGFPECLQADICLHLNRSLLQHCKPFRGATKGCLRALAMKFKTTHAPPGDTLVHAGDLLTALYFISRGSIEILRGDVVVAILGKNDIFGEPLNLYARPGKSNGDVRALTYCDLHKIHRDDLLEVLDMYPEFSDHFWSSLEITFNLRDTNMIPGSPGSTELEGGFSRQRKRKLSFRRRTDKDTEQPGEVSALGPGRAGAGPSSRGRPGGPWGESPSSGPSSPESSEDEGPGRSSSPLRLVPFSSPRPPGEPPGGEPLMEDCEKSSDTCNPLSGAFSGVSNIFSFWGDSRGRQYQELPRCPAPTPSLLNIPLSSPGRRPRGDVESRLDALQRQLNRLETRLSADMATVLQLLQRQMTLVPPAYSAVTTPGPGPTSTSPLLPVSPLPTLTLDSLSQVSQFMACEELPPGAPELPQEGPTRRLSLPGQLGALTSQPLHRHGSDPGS
Sequence of Cytochrome P450 2C19 (Homo sapiens) (P33261 whole entry, looked up): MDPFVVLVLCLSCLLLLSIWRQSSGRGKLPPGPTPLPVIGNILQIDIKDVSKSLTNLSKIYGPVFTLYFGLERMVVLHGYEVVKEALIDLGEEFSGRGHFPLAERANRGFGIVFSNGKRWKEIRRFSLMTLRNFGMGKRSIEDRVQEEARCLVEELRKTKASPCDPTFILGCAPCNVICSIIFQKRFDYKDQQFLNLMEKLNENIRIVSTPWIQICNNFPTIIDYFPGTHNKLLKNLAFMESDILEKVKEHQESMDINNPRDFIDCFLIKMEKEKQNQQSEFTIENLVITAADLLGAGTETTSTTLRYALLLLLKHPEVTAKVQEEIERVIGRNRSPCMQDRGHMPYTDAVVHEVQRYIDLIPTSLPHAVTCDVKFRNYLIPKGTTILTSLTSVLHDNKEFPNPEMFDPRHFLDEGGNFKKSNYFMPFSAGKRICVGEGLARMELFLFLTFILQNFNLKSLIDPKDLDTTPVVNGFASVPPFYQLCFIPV
Sequence of Nuclear receptor subfamily 1 group I member 2 (Homo sapiens) (O75469 whole entry, looked up): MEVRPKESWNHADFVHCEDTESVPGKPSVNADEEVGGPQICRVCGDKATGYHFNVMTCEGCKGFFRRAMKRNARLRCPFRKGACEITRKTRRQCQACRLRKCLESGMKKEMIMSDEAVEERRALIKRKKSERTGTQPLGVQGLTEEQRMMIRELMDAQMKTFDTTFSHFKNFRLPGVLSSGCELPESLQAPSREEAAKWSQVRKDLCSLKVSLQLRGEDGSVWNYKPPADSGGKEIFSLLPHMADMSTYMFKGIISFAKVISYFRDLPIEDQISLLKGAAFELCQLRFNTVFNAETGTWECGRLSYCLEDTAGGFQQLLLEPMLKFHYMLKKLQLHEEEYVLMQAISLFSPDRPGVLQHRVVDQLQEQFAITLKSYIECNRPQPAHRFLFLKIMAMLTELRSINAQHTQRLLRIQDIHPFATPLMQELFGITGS

Turning to `OCCOCCO`, the Potency is 31.5 µM (active) and inactive in test [1]; 62.9 µM (active) and inactive in [4]; 82.1 µM (active) and inactive in test [10]. The Potency result in test [2], in test [3], in [5], in test [6], in test [7] and in test [8] was “inactive” in each case. Also, the Potency entry in [9], in test [11], in test [12], in test [13] and in test [14] was “inactive” in each case.

On to `CC(C)(O)C#N`, for which the Potency entry in test [1], in [15], in [2], in test [3], in [4] and in [5] was “inactive” throughout. For the same compound, the Potency result in test [6], in test [7], in [8], in [9], in test [13] and in test [14] was “inactive” throughout. Also, the Potency is 75.3 µM (active) and 39.9 µM (active) in test [10]; 42.4 µM (active) in test [11]; “inactive and 39.9 µM (active)” in test [12].

As to `CC(O)CN(CC(C)O)CC(C)O` (stereo not given), the Potency result in test [1], in [2], in test [3], in [4], in [5] and in test [6] was “inactive” in each case. For the same compound, the Potency entry in [7], in test [8], in [9], in test [10], in test [11] and in [12] was “inactive” throughout. Moreover, the Potency result in test [13] is “inactive”.

As for `CCNc1nc(Cl)nc(NC(C)(C)C#N)n1`, the Potency entry in [1], in test [2], in [3], in test [5], in test [6] and in test [7] was “inactive” throughout. For the same compound, the Potency result in test [8], in test [9], in [10], in test [11] and in [13] was “inactive” in each case. In addition, the Potency was 61.1 µM (active) in test [4] and 39.9 µM (active) in test [12].

For the compound `CCC[CH2][Sn]([Cl])([CH2]CCC)[CH2]CCC`, the Potency in [1] was 1.73 µM (active) and 2.73 µM (active); in test [15], 194 nM (active) and 344 nM (active); in [2] it was 274 nM (active) and 545 nM (active); in test [3], 1.94 µM (active) and 4.33 µM (active); in test [4], 487 nM (active) and inactive; in test [9] it was 634 nM (active) and 2 µM (active). Moreover, the Potency in test [10] was 2.01 µM (active) and 2.24 µM (active); in test [11] it was 14.2 µM (active) and 15.9 µM (active); in test [12], 40 µM (active); in test [13], 12.3 µM (active) and 6.92 µM (active); in test [14], 15.9 µM (active) and 20 µM (active). For the same compound, the Potency entry in test [5], in test [6], in test [7] and in [8] was “inactive” throughout.

For `Cl`, the Potency entry in test [1], in [15], in test [2], in test [3] and in test [13] was “inactive” in each case.

Take `CCOP(=O)(OCC)OCC`: the Potency result in [1], in test [15], in [2], in test [3], in test [4] and in [5] was “inactive” in each case. The Potency entry in [6], in test [7], in [8], in test [9], in test [13] and in [14] was “inactive” in each case. Besides, the Potency in [10] was 49.4 µM (active) and inactive; in test [11], 35 µM (active) and inactive; in [12] it was 17.5 µM (active) and inactive.
